Source: PubChem BioAssay AID602370 (National Center for Advancing Translational Sciences (NCATS), 2012)
The other results are listed elsewhere or left out. Inconclusive results are not listed. Active and inactive are the calls of the source. Calls come from the whole dose curve; as a rule, active = well fitted inhibition curve with a large enough effect; inconclusive = small, poorly fitted or top-dose-only effect; inactive = no such curve, though single readings can be large or run the other way.

The molecules below were run against 4'-phosphopantetheinyl transferase Sfp (Bacillus subtilis (strain 168)) (UniProt P39135) (assay: qHTS Assay for Inhibitors of Bacillus subtilis Sfp phosphopantetheinyl transferase (PPTase): SAR Round 2). Conditions: purified Sfp enzyme, PPTase activity.
From the text: The covalent attachment of a phosphopantetheinyl (4'-PP) arm to a variety of synthases and other proteins is a key posttranslational protein modification. The 4'-PP is installed on the proteins post-translationally from coenzyme A (CoA) on a conserved serine residue by action of phosphopantetheinyl transferase (PPTase) enzymes. Phosphopantetheinylation is essential for synthase activity, and removal of the PPTase gene precludes natural product synthesis in microorganisms, or in the case of fatty acid biosynthesis, renders the organism unviable. PPTase enzymes belong to a distinct structural superfamily. Within bacteria, these enzymes are grouped into two classes based upon primary structure, the AcpS-Type and Sfp-Type PPTases.
Sfp-type PPTases, corresponding to an activator of surfactin production in Bacillus subtilis, are responsible for modifying type I polyketide and nonribosomal peptide synthases of prokaryotes. Sfp-type PPTases are responsible for the activation of a variety of pathogen-associated virulence factors. Among these compounds are toxins such as mycolactone from Mycobacterium ulcerans, siderophores such as vibriobactin from Vibrio cholerae or mycobactin from Mycobacterium tuberculosis, as well as the mycolic acids which form the waxy cell wall of Mycobacteria. The biosyntheses of these natural products are considered attractive targets for drug design.
In search of small molecule Sfp-PPTase inhibitors, a fluorescence quenching assay was developed for detection of Bacillus subtilis Sfp-PPTase enzymatic activity in a miniaturized high-throughput format. The consensus ybbr acceptor peptide […] was N-terminally labeled with Black Hole Quencher-2 (BHQ-2) and used in combination with rhodamine-labeled coenzyme A as a co-substrate.
Inhibition of Sfp-PPTase was detected by recording the fluorescence intensity change over a 30-minute reaction period at a 525 nm excitation and 598 nm emission. Reagents were supplied by Michael Burkart and Timothy Foley, University of California at San Diego.
NIH Chemical Genomics Center [NCGC]
NIH Molecular Libraries Probe Centers Network [MLPCN]
Assay Submitter (PI): Michale Burkart, University of California, San Diego
Assay Buffer: 50 mM Hepes-Na pH 7.6, 10 mM MgCl2, 0.01% Nonidet P-40, and 0.01% BSA.
3 uL of Sfp-PPTase enzyme (final concentration 15 nM) and 1 uL of substrate mixture (final concentration for rhodamine-CoA and BHQ-2-YbbR 5 uM and 12.5 uM, respectively) dispensed in columns 1, 2, 5 - 48. Columns 1 and 2 used to generate neutral control (uninhibited reaction)
Three uL of reagents, consisting of buffer (in columns 3 and 4 as negative control) and Sfp-PPTase (in columns 1, 2, 5 - 48) were dispensed into 1,536-well Greiner black solid bottom plate. Compounds (23 nL) were transferred via Kalypsys pintool equipped with 1,536-pin array. The plate was incubated for 15 min at room temperature, followed by the addition of 1 uL substrate to start the reaction. The plate was then centrifuged at 1000 rpm for 15 seconds, and the fluorescence intensity recorded on a ViewLux High-throughput CCD imager (Perkin-Elmer) using standard BODIPY optics (525 nm excitation and 598 nm emission). The plate was then incubated for 30 minutes, and a second read on the ViewLux was performed. The fluorescence intensity difference over the 30-minute period was used to calculate the respective reaction rate for each well.

SMILES	Potency
COc1cccc(NC(=S)N2CCN(c3ccccc3C(F)(F)F)CC2)n1	3.24 µM (active)
COc1ccnc(NC(=S)N2CCN(c3ncc(C(F)(F)F)cc3Cl)CC2)c1	0.29 µM (active)
Cc1cc(C)nc(NC(=S)N2CCN(c3cccc(C(F)(F)F)c3)CC2)c1	0.51 µM (active)
Cc1cc(C)nc(NC(=S)N2CCN(c3cccc(C#N)c3)CC2)c1	1.62 µM (active)
Cc1cc(C)nc(NC(=S)N2CCN(c3ccc4nonc4c3)CC2)c1	6.46 µM (active)
Cc1ccc(N2CCN(C(=S)Nc3cc(C)ccn3)CC2)cc1	5.13 µM (active)
Cc1cc(C)nc(NC(=S)N2CCN(c3ccc(Cl)cc3F)CC2)c1	0.91 µM (active)
Cc1cc(C)nc(NC(=S)N2CCN(c3ccc(Cl)cc3C(F)(F)F)CC2)c1	0.58 µM (active)
